Source: PubChem BioAssay (NCI)
Compounds without any hit were thinned out: in the full panel of roughly 83,000, 20% have a hit.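 Negative percent growth values reflect cell death: -40 means 40% of the cells present at the start died, and -100 means all died.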 A number with no mark means an inactive call. Active and inactive are the calls of the source. Rule for the calls: active = growth percent below 10; inactive = the rest.

Experiments:
Test in all cases: NCI-60 one-dose screen, 48 h (100 = growth as untreated, 0 = no growth, -100 = all killed)
Settings in all cases: 10 µM unless noted
NCI-H23 lung = system: NCI-H23 lung
NCI-H226 lung = system: NCI-H226 lung
NCI-H322M lung = system: NCI-H322M lung
HOP-62 NSCLC = system: HOP-62 NSCLC
NCI-H460 lung = system: NCI-H460 lung
HOP-92 NSCLC = system: HOP-92 NSCLC
NCI-H522 lung = system: NCI-H522 lung
A549/ATCC NSCLC = system: A549/ATCC NSCLC
COLO 205 colon = system: COLO 205 colon
786-0 renal = system: 786-0 renal

Row | SMILES | growth (NCI-H23 lung) | growth (NCI-H226 lung) | growth (NCI-H322M lung) | growth (HOP-62 NSCLC) | growth (NCI-H460 lung) | growth (HOP-92 NSCLC) | growth (NCI-H522 lung) | growth (A549/ATCC NSCLC) | growth (COLO 205 colon) | growth (786-0 renal)
1 | CCOC(=O)c1cc(C(=O)c2ccc(OC)c(OC)c2)n2ccc(/C=C/c3cc[n+](CC(=O)c4ccc(OC)c(OC)c4)cc3)cc12 | 93.5% | 99.2% | 99% | 101% | 98.6% | 110% | 85.5% | 95.9% | 114% | –
2 | N#C/C(=C\c1ccc(C(F)(F)F)cc1)c1cc2ccccc2[nH]1 | 98.1% | 101% | 100% | 99.8% | 97.7% | 119% | 84.5% | 100% | 113% | –
3 | C=C1C(=O)O[C@H]2[C@H]1CC/C(COC(=O)NCc1c[nH]c3ccc(Br)cc13)=C\CC[C@@]1(C)O[C@@H]21 | 29.4% | 4.62% (active) | 74% | 58.5% | 24.1% | -46.3% (active) | -89.9% (active) | 49.1% | -78.2% (active) | -47.7% (active)
4 | Fc1ccc2c(-c3cncn3CCc3ccccc3)c[nH]c2c1 | 86.2% | 75.9% | 91.8% | 87.4% | 92.7% | 65% | 82% | 87% | 101% | –
5 | [O-][n+]1c(Cl)cc(Cl)c2ccccc21 | 102% | 104% | 115% | 103% | 108% | 89.4% | 104% | 91.9% | 107% | –
6 | N#CC1C(C#N)C2c3ccccc3C=CN2C1C(=O)c1ccc(Br)cc1 (stereo not given) | 91.4% | 91.6% | 96.8% | 97.7% | 87.7% | 95.8% | 88.7% | 83.6% | 107% | –
7 | COc1ccc(C(=O)/C=C/c2cc3ccccc3n3nnnc23)cc1 | 103% | 105% | 103% | 103% | 112% | 109% | 94% | 105% | 122% | 91.4%
8 | CCOC(=O)c1nc2c3ccccc3ccn2c1C(=O)OCC | 96.9% | 97.2% | 95.1% | 102% | 118% | 103% | 88.3% | 103% | 109% | –
9 | NNC(=O)c1ccc(-n2nc(-c3ccccc3)c3ccccc32)cc1 | 87.8% | 82.3% | 74.5% | 65.2% | 97.2% | 87.2% | 79.8% | 95.3% | 79.8% | –
10 | COc1ccc(C(=O)c2cc(OC)c(OC)c(OC)c2)cc1O | 27.7% | 84.6% | 43.7% | 22.7% | 2.85% (active) | 51.5% | 12.4% | 17.8% | 41.9% | –
11 | CSc1nc2sc3cccc(Cl)c3n2c(=N)c1C#N | 90.5% | 93.5% | 99.8% | 97% | 102% | 82.4% | 78.9% | 100% | 56.1% | –
12 | COc1ccc(CC(C)=C(c2ccc(OCCN3CCCCCC3)cc2)c2ccc(OCCN3CCCCCC3)cc2)cc1 | -87.9% (active) | -74.4% (active) | -99.3% (active) | -77.4% (active) | -95% (active) | -73.7% (active) | -82.4% (active) | -86% (active) | -67.5% (active) | -72.1% (active)
13 | c1ccc(-c2c(-c3ccccc3)[n+](Cc3ccc4ccccc4c3)c(-c3cccc4ccccc34)n2Cc2ccc3ccccc3c2)cc1 | -38.4% (active) | -42.3% (active) | 4.47% (active) | -84.7% (active) | -80% (active) | -53.9% (active) | -39.5% (active) | -45.1% (active) | -65% (active) | -68.3% (active)
14 | O=C(Cc1ccccc1)NNc1nc(Cl)nc(N2CCN(C(c3ccccc3)c3ccccc3)CC2)n1 | 83% | 94.2% | 89.7% | 98.6% | 102% | 74.3% | -26.6% (active) | 98.5% | 98.6% | 95.4%
15 | N#C/C(=C\c1ccc([N+](=O)[O-])s1)c1nc2cc(Br)ccc2s1 | -27.8% (active) | -75.9% (active) | 85.6% | -35.5% (active) | -26.9% (active) | -55.2% (active) | -45.4% (active) | 5.93% (active) | -74.8% (active) | –
16 | C=C(C)[C@@H]1CC[C@]2(C(=O)N3CCN(C)CC3)CC[C@]3(C)[C@H](CC[C@@H]4[C@@]5(C)C/C(=C/c6cccnc6)C(=O)C(C)(C)[C@@H]5CC[C@]43C)[C@@H]12 | 78.5% | 72.7% | 107% | 88.4% | 44.3% | 52.8% | 59% | 49.4% | 65% | 75.7%
17 | Cc1c(C)c([N+](=O)[O-])c(C)c([N+](=O)[O-])c1C | 116% | 108% | 115% | 121% | 112% | 79.2% | 77.2% | 98.2% | 122% | 95.4%
18 | CCN(CC)CCOc1ccc(NC(=O)C(C(C)C)N2C(=O)/C(=C/c3ccc(Br)cc3)SC2=S)cc1 (stereo not given) | 94.6% | 90% | 99.8% | 104% | 16.2% | 78.8% | 96.3% | 16.6% | 92.1% | –
19 | N#CC1C(C#N)C(C(=O)c2ccc(Br)cc2)N2c3ccccc3C=CC12 (stereo not given) | 79.2% | 64.7% | 93.4% | 75.1% | 96.2% | 55.5% | 78.6% | 65.8% | 3.37% (active) | –
20 | O=C(C[n+]1cccc2ccccc21)c1ccc(O)c(O)c1 | 78.5% | 62.1% | 93.5% | 102% | 92.6% | 73.2% | 20.9% | 84.4% | 56.4% | –
21 | N#C/C(=C\c1ccccn1)c1nc2cc(Cl)ccc2s1 | 72.1% | 67.9% | 87.1% | 63.5% | 92% | 55.8% | 63.4% | 78.1% | 101% | –
22 | COc1ccc(OC)c(CCn2cncc2-c2c[nH]c3ccccc23)c1 | 55.6% | 68.3% | 82.8% | 74.3% | 92% | 46.7% | 71% | 90.8% | 90.1% | –
23 | COc1cc(C=O)ccc1OC1OC(COC(C)=O)C(OC(C)=O)C(OC(C)=O)C1OC(C)=O (stereo not given) | 102% | 93.8% | 120% | 94% | 104% | 88.7% | 104% | 94.8% | 98.7% | 105%
24 | O=C(CCN1CCCC1)c1ccc([N+](=O)[O-])cc1 | 101% | 99.1% | 101% | 98.2% | 108% | 109% | 2.13% (active) | 101% | 107% | –
25 | Cn1ccc2c1CC1CN(Cc3ccco3)C(=O)C1C2C(=O)O (stereo not given) | 94.3% | 103% | 99.3% | 96.8% | 102% | 99.4% | 92.3% | 98% | 117% | –
26 | O=C(Cn1c[n+](CC(=O)c2ccc([N+](=O)[O-])cc2)c2ccccc21)Nc1cccc2cccnc12 | 50.9% | 80.7% | 96% | 95.5% | 77.7% | 28% | 47.1% | 14.3% | 23.9% | –
27 | CC(=O)O[C@@H]1C2CCC3C(CC[C@@]4(C)C3CC[C@@H]4C(C)N(C)C)[C@@]2(C)CC[C@@H]1NC(=O)C=C(C)C (stereo not given in full) | 33.9% | 64.7% | 13.1% | -26.1% (active) | -48.6% (active) | 24.4% | 65.7% | 32.3% | -82.8% (active) | –
28 | CCOC(=O)c1cc(C(=O)c2ccc(OC)c(OC)c2)n2c1ccc1ccccc12 | 86.2% | 80.7% | 101% | 85% | 99.2% | 83.3% | 86% | 98.3% | 112% | –
